Screening data: PubChem BioAssay, several laboratories
CYP2C9 activ = increases human cytochrome P450 2C9 activity | 1.4% of 96,000 active | recombinant CYP2C9, luciferin-H conversion, luminescence; active compounds read high; factor 1 = untreated enzyme, 0 = blocked | P11712 | activation factor at 5 µM;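 active means activation factor of 2 or more for CYP2C9 at a 5 µM dose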;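 further: 0 = sulfaphenazole-blocked wells and 1 = vehicle-only wells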
Cav3 T inh = human Cav3.2 channel inhibition, primary screen; O95180; Cav3.2-expressing cells, Fluo-4 calcium fluorescence FDSS; active compounds read low; B-score at 10 µM; 4% of 100,000 active; AID 449739;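 active means single-dose well whose peak fluorescence ratio is a statistical outlier from its plate by either plate-standardised score or position-corrected B-score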
CYP2C19 activ = increases human CYP2C19 enzyme activity; P33261; recombinant CYP2C19, luciferin-H EGE luminescence; active compounds read high; 0 = fully inhibited enzyme, 1 = untreated enzyme; activation factor at 5 µM; 96,000 tested, under 10 active; AID 1025;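 active means activation factor of at least 2 at 5 µM in the primary screen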;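 further: 0 = wells with 2.5 mM tranylcypromine and 1 = vehicle-only wells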
CYP2C19 inhib = blocks human cytochrome P450 2C19; P33261; CYP2C19 Supersomes, luciferin-H EGE luminescence, 30 min; inhibition, % at 5 µM; 21% of 96,000 active; AID 778;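 active means CYP2C19 inhibition above a set limit at 5 µM in the primary screen, cut at about 50% in these data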;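 further: plate controls were negative control wells for no effect and 2.5 mM tranylcypromine positive control for full effect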
CYP2C9 inh = blocks human cytochrome P450 2C9 | P11712 | CYP2C9 Supersomes, luciferin-H conversion, luminescence | inhibition, % at 5 µM | 20% of 96,000 active | AID 777;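 active means blocking of liver enzyme CYP2C9 beyond about 50% at 5 µM, limit read from the data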
Starred values were filed as active, the others as inactive; nt = no result shown. A selection: hits, their analogues and other compounds. The true share with any hit is near 27%.

SMILES	CYP2C9 activ	Cav3 T inh	CYP2C19 activ	CYP2C19 inhib	CYP2C9 inh
COc1ccc(-n2c(SCC(=O)Nc3ccccc3)nnc2-c2ccoc2C)cc1	nt	-1.15	nt	nt	nt
O=C1CC(c2ccccc2)CN1Cc1ccccc1 (stereo unspecified)	0.8	-1.41	0.1	92.9*	18.7
CN1C(=O)N(c2ccccc2)C(Nc2nncs2)C1(C)C (stereo unspecified)	1	nt	1.1	-12.7	3.4
CCC(=O)Nc1ccc(S(=O)(=O)Nc2cccc(C)c2)cc1OC	1.6	-0.269	0.3	71.2*	-60.0
CCC(C)N1CC23C=CC(O2)C(C(=O)OCc2ccccc2)C3C1=O (stereo unspecified)	0.5	0.546	1.1	-5.2	46.9
Cc1ccc2cc(CN(Cc3nnnn3C3CCCCC3)CC3CCCO3)c(=O)[nH]c2c1 (stereo unspecified)	0.5	-2.64*	0.2	81.3*	48.9
Cc1ccccc1NC(=O)Cn1nc(C(F)(F)F)cc1C1CC1	1.1	-1.45	0.3	72.1*	-8.4
Cc1ccc2nc3c(cc2c1)c(NC(=O)c1cccnc1)nn3C	0.4	nt	0.6	39.8	58.2*
CCc1cc2c(=O)c(-c3cnn(-c4ccccc4)c3)coc2c(CN2CCOCC2)c1O	0.3	-1.66	0.8	22.3	73.7*
Cc1oc2c(c1C(=O)c1ccc(Cl)cc1)C(=O)C(=O)c1ccccc1-2	0.8	nt	0.7	28.0	22.2
Cc1nc2ccccc2c2c1C(=O)N(C(C)C)C2=O	1	-0.453	0.3	70.3*	2.7
O=C(O)CSC1CC(=O)N(c2ccc(Cl)cc2)C1=O (stereo unspecified)	1	0.246	1	2.1	-3.0
CC(C)(C)NC(=O)C1Cc2ccccc2CN1C(=O)Nc1cccc(Cl)c1 (stereo unspecified)	0.7	-1.33	0.6	40.7	30.8
O=C(CCN1c2ccccc2Sc2ccccc21)OCc1nnc(-c2ccccc2)o1	0	-3.04	0	95.7*	95.1*
COc1cccc(C(=O)N2CCN(c3ncccn3)CC2)c1	0.7	0.199	0.3	70.3*	32.3
Cc1ccc2c(CC(=O)OC3CCOC3=O)coc2c1 (stereo unspecified)	0.8	0.0608	0.6	37.2	17.6
CCc1ccc2c(c1)CCCN2C(=O)c1ccccc1C(=O)O	0.7	-0.47	0.5	49.2	32.7
O=C(NCc1ccccc1)c1cccnc1N1CCOCC1	nt	0.805	nt	nt	nt
COc1cc(C)c(CNC2CCCCC2)cc1C	1	0.809	0.9	12.4	-3.2
CCCC(=O)Nc1ccccc1-c1nnn(CC(=O)Nc2ccc(OCC)cc2)n1	nt	0.0723	nt	nt	nt
CC12CC3CC(C)(C1)CC(C(=O)Nc1nn[nH]n1)(C3)C2	1	0.225	0.9	11.0	-1.8
Cc1ccc(C2(c3ccc(C)cc3)CC2C(=O)Nc2ccc([N+](=O)[O-])cc2O)cc1 (stereo unspecified)	0.2	-1.93	0.8	20.2	75.2*
COc1cc(C)c(CNc2cc(C)cc(C)c2)cc1C	0.9	2.63	0.7	29.3	6.9
Cc1sc(-n2c(C)cc(/C=C3\SC(=S)NC3=O)c2C)c(C#N)c1C	nt	-2.2	nt	nt	nt
CCN(CC)S(=O)(=O)c1ccc(NS(=O)(=O)c2cccc(C)c2)cc1	0.1	-4.6*	0.6	39.6	90.7*
SMILES	CYP2C9 activ	Cav3 T inh	CYP2C19 activ	CYP2C19 inhib	CYP2C9 inh
O=C1C(C2=C(O)c3ccccc3C2=O)=Nc2ccccc21	0.5	-1.66	0.6	45.0	52.8*
Cc1nn(-c2cccc(Cl)c2)c2nc(-c3ccco3)cc(C(=O)O)c12	0.1	-0.674	1.1	-5.3	89.6*
Cc1ccc2cc(C#N)c(NCCNC(=O)C3CC3)nc2c1C	0.4	nt	0.5	49.2	64.3*
CCn1c(/C=C/c2ccccc2)nc2ccccc21	2.6*	-1.03	0.6	43.7	-162.7
O=C(c1ccc(S(=O)(=O)N2CCOCC2)cc1)N1CCN(c2ccccc2F)CC1	1.1	0.0936	1.1	-7.1	-8.9
COc1cccc(C2NC(=O)c3sc(=S)n(-c4ccccc4)c3N2)c1 (stereo unspecified)	0.1	-1.11	0.4	56.9*	88.1*
COc1ccc(-c2noc(CCC(=O)NCCN(C)Cc3ccccc3)n2)cc1	0.7	0.812	0.6	43.5	34.7
Cc1ccc2nc(Cl)c(CN(C(=O)c3cnccn3)C3CCCCC3)cc2c1	0.7	-0.969	1	-2.2	30.3
Cc1oc(-c2ccccc2)cc1C(=O)Nc1cccc2ccccc12	1.9	-4.97*	0.9	11.1	-88.3
Cc1cc(C)n2cc(CSC3=NCCS3)nc2n1	1.3	0.37	1.1	-9.6	-32.8
COc1ccc(-c2nc(C#N)c(NCCCn3ccnc3)o2)cc1OC	0.1	0.0918	0.2	81.2*	86.1*
C=CCOC(=O)C1=C(C)NC(SCC(=O)Nc2nccs2)=C(C#N)C1c1cccs1 (stereo unspecified)	0.8	-2.92	0.8	17.0	16.2
c1coc(CN2CN=C(Nc3nc4ccccc4s3)NC2)c1	1	0.385	0.9	13.7	1.1
Cc1cccc(CC2CC(=O)N(c3ncccn3)C2=O)c1 (stereo unspecified)	1	-0.0137	0.9	7.0	-0.1
Cc1ccc(NS(=O)(=O)c2cccc(C(=O)n3ncc(C#N)c3N)c2)c(C)c1	0.5	-0.536	0.7	26.7	51.4*
C/C(=C\c1ccccc1)C(=O)Nc1cc(C)on1	0.8	0.0264	0.9	6.4	21.2
CCC(=O)NC(=S)Nc1ccc(NC(=O)COc2ccc(Cl)cc2Cl)cc1	0.9	-0.903	0.7	28.1	9.0
CCC(=O)N1CCN(c2ccc(NC(=O)COc3ccccc3Cl)cc2)CC1	0.3	-0.932	0.2	80.7*	70.7*
CCOC(=O)C(C#N)(Cc1cc(OC)cc(OC)c1)Cc1cc(OC)cc(OC)c1	nt	-2.17	nt	nt	nt
N#Cc1c(/N=C/C=C/c2ccccc2)sc2c1CCCC2	1.3	-0.161	0.9	13.7	-27.0
CO/N=C(/CS(=O)(=O)c1ccc(C)cc1)c1ccc(OC)cc1	0.8	-0.64	0	99.1*	16.7
Cc1cccc(Cn2cnc3c(nnn3Cc3ccc(F)cc3)c2=O)c1	2.5*	-2.68	0.4	57.9*	-152.9
OCCOCCn1c2ccccc2c2ccccc21	0.8	nt	0.5	54.7*	21.0
CC(C)(C)n1nnnc1C(c1ccccn1)N(Cc1ccccc1)Cc1ccc(Cl)cc1 (stereo unspecified)	0.7	-3.35	0.9	5.8	31.5
NC(=O)c1ccccc1NC(=O)CN1CCOCC1	1.2	2.2	1.1	-5.3	-16.9
O=C(CSc1n[nH]c(-c2cccs2)n1)N1CCN(S(=O)(=O)c2ccccc2)CC1	0.5	1.05	0.7	31.7	51.0*
COc1ccc(S(=O)(=O)N(C)CC(=O)O)c2ccccc12	0.7	-0.373	0.9	7.7	27.7
